{"source": "PubChem BioAssay (Tox21)", "note": "Results filed as inconclusive are left out. Unmarked numbers belong to inactive results. Activity calls are given as the source filed them. The call rests on the fitted dose curve; in most records, active means well fitted cell-killing curve with a large enough effect in the repeat runs; inconclusive means weak or mixed curves; inactive means flat fitted curve, though single readings scatter. On the % scale 0 is the no-effect control and ±100 the full control effect; potency means the concentration at half of the fitted maximal effect.", "data": [{"test": "qHTS RealTime-Glo MT Cell Viability Assay in HepG2 cells - 32 hour (AID 1224877); further: nearly all actives have a fitted effect of over 55% in size", "conditions": "RealTime-Glo luminescence; series mostly up to 76.8 µM; activity change, negative = cytotoxic: at the top concentration", "from_the_text": "U.S. Tox21 Program National Center for Advancing Translational Sciences [NCATS] NIH Chemical Genomics Center [NCGC] U.S. Environmental Protection Agency [EPA] National Institutes of Environmental Health Sciences [NIEHS] National Toxicology Program [NTP] U.S. Food and Drug Administration [FDA] Tox21 Assay Overview: Measure of cell viability is critical in the cell-base assay. Analysis of cell viability is necessary for the characterization of cell responses to cytotoxic drugs and environmental stress. A RealTime-Glo MT Cell Viability Assay to monitor cell viability in real time of continues cell culture during 40 hours of compound treatment was used to screen Tox21 10K library compounds in HepG2 cells. The RealTime-Glo MT Cell Viability Assay is a nonlytic, homogeneous, bioluminescent method to measure cell viability in real time using a simple, plate-based method. The assay involves adding NanoLuc luciferase and a cell-permeant prosubstrate to cells in culture. Viable cells reduce the proprietary prosubstrate to generate a substrate for NanoLuc luciferase. This substrate diffuses from cells into the surrounding culture medium, where it is rapidly used by the NanoLuc Enzyme to produce a luminescent signal. The signal correlates with the number of viable cells, making the assay well suited for cytotoxicity studies.\nTox21 Assay Protocol Summary: The mixture of HepG2 cell suspension and reagents were dispensed at 600cells/6 ul/well in 1536-well tissue culture treated black solid bottom plates using a Multidrop dispenser. After the assay plates were incubated at a 37 C/5% CO2 incubator for 5 hours, 23 nL of compounds dissolved in DMSO, positive and negative controls was transferred to the assay plate by a pintool work station. The plates were incubated at 37 C for 40 hours. The luminescence intensity were measured at 0h, 8h, 16h, 24h, 32h and 40h time points using ViewLux plate reader during compound treatment.", "values": [{"smiles": "Cc1c2ccccc2c(C)c2c1ccc1ccccc12", "activity change, negative = cytotoxic": "0.524%"}, {"smiles": "CC[N+](CC)(CC)CCOC(=O)C(C1CCCC1)C1CCCC1", "activity change, negative = cytotoxic": "2.17% [at 35.3 µM]"}, {"smiles": "O=C(O)c1cccc(C(F)(F)F)c1", "activity change, negative = cytotoxic": "-1.41%"}, {"smiles": "CC[N+](CC)(CC)CCOc1ccc(/C=C/c2ccccc2)cc1", "Potency": "26.8 µM (active)"}, {"smiles": "C=Cc1cccc(C)c1", "Potency": "inactive"}, {"smiles": "CC(C)(C)C1CCC(=O)CC1", "activity change, negative = cytotoxic": "-2.84%"}, {"smiles": "CC(C)Cn1cnc2c(N)nc3ccccc3c21", "activity change, negative = cytotoxic": "-0.3% [at 15.8 µM]"}, {"smiles": "Cc1cccc(C)c1NC(=O)c1ccc(N)cc1", "activity change, negative = cytotoxic": "5.2% [at 35.3 µM]"}, {"smiles": "CC(C)=CCC1=C(O)c2ccccc2C(=O)C1=O", "activity change, negative = cytotoxic": "-0.594%"}, {"smiles": "CC[C@H](C)COC(=O)/C=C/c1ccc(N=Cc2ccc(OC)cc2)cc1", "activity change, negative = cytotoxic": "-1.06%"}, {"smiles": "Cc1ccc(O)c(O)c1", "activity change, negative = cytotoxic": "-8.19%"}, {"smiles": "CC1(C)CCC[C@]2(C)[C@H]3CCO[C@]3(C)CC[C@@H]12", "activity change, negative = cytotoxic": "0.391%"}, {"smiles": "CC(C)(c1cc(Br)c(OCC(Br)CBr)c(Br)c1)c1cc(Br)c(OCC(Br)CBr)c(Br)c1", "note": "(stereo not given)", "activity change, negative = cytotoxic": "-3.37% [at 35.3 µM]"}, {"smiles": "CCCCC(CC)CN1CN(CC(CC)CCCC)CC(C)(N)C1", "note": "(stereo not given)", "Potency": "16.9 µM (active)"}, {"smiles": "CCCC(=O)OCOC(=O)C1=C(C)NC(C)=C(C(=O)OC)C1c1cccc(Cl)c1Cl", "note": "(stereo not given)", "activity change, negative = cytotoxic": "-5.49% [at 35.3 µM]"}, {"smiles": "C=CC(=O)OCCOC(=O)C=C", "activity change, negative = cytotoxic": "-0.735%"}, {"smiles": "COC(=O)c1ccccc1C", "activity change, negative = cytotoxic": "2.45%"}, {"smiles": "C=CCCC(=O)/C=C/C1C(C)=CCCC1(C)C", "note": "(stereo not given)", "activity change, negative = cytotoxic": "-5.11%"}, {"smiles": "C=CC(=O)Nc1cc2c(Nc3ccc(F)c(Cl)c3)ncnc2cc1OCCCN1CCOCC1", "Potency": "9.52 µM (active)"}, {"smiles": "COC(=O)Nc1nc2ccc(C(=O)c3ccccc3)cc2[nH]1", "activity change, negative = cytotoxic": "-19.4% [at 35.3 µM]"}, {"smiles": "Oc1ccccc1O", "Potency": "inactive"}, {"smiles": "CCO[C@@H]1O[C@H](C(COCc2ccccc2)OCc2ccccc2)[C@H](OCc2ccccc2)[C@H]1O", "note": "(stereo not given in full)", "activity change, negative = cytotoxic": "-16.6% [at 35.3 µM]"}, {"smiles": "CN(C)CCN1CCN(c2cccc(Cl)c2)C1=O", "activity change, negative = cytotoxic": "-0.0444% [at 35.3 µM]"}, {"smiles": "Cc1nc(-c2ccc(Cl)cc2)oc1COC(C)(C)C(=O)O", "activity change, negative = cytotoxic": "0.5% [at 35.3 µM]"}, {"smiles": "C#C[C@]1(O)CC[C@H]2[C@@H]3[C@H](C)CC4=C(CCC(=O)C4)[C@H]3CC[C@@]21C", "activity change, negative = cytotoxic": "-11.6% [at 35.3 µM]"}, {"smiles": "Clc1ccnc(Cl)n1", "activity change, negative = cytotoxic": "7.68%"}, {"smiles": "COc1ccc(NC(=O)CC(C)=O)cc1", "activity change, negative = cytotoxic": "-1.37%"}, {"smiles": "O=C(O)c1ccc2cc(C(=O)O)ccc2c1", "activity change, negative = cytotoxic": "-5.42%"}, {"smiles": "O=C(O)CCN(C1(C(=O)NO)CCCC1)S(=O)(=O)c1ccc(Oc2ccc(F)cc2)cc1", "activity change, negative = cytotoxic": "5.29%"}, {"smiles": "COC(C)=O", "activity change, negative = cytotoxic": "-2.73%"}, {"smiles": "CC(CO)Oc1ccccc1", "note": "(stereo not given)", "activity change, negative = cytotoxic": "1.07%"}, {"smiles": "CCc1oc2ccccc2c1C(=O)c1cc(I)c(O)c(I)c1", "activity change, negative = cytotoxic": "-9.29% [at 35.3 µM]"}, {"smiles": "c1ccsc1", "activity change, negative = cytotoxic": "0.004%"}, {"smiles": "CCCCCCCCCCOC(=O)c1ccccc1C(=O)OCCCCCCCC", "activity change, negative = cytotoxic": "-1.53%"}, {"smiles": "Cc1ccc(O)c(N)c1", "activity change, negative = cytotoxic": "-3.8%"}, {"smiles": "CCC(CC)(CC(=O)Nc1cccc(/C=C/c2nc(C3CCC3)cs2)c1)C(=O)O", "activity change, negative = cytotoxic": "-3.87% [at 35.3 µM]"}, {"smiles": "CCCCCCCCCCC[C@@H](C[C@@H]1OC(=O)[C@H]1CCCCCC)OC(=O)[C@H](CC(C)C)NC=O", "activity change, negative = cytotoxic": "-12.3% [at 35.3 µM]"}, {"smiles": "CC1(C)CCC[C@]2(C)[C@H]3CC(=O)O[C@]3(C)CC[C@@H]12", "activity change, negative = cytotoxic": "-5.75%"}, {"smiles": "CC(=O)Oc1cc2c(s1)CCN(C(C(=O)C1CC1)c1ccccc1F)C2", "note": "(stereo not given)", "activity change, negative = cytotoxic": "-2.59% [at 35.3 µM]"}, {"smiles": "O=c1[nH]c2ccccc2n1CCCN1CCN(C(c2ccccc2)c2ccccc2)CC1", "Potency": "26.8 µM (active)"}]}]}
